Experimental findings from PubChem BioAssay AID602281 (The Scripps Research Institute Molecular Screening Center, 2012) are described below.

Values joined by “and” are separate entries in the source; they are usually repeats but may differ in a detail not shown here. Identical values can stand only once. Out of some 360,000 compounds screened, about 2,900 (0.81%) were called active.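 The calls were made as follows: active = inhibition above the mean inhibition across every tested compound plus 3 SD (cut at about 22% in these data); inactive = the rest.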 The full list was thinned out, with actives kept by preference. Where a structure was tested more than once in an assay, its records may differ in their call.

The target of this experiment is Perilipin-5 (Homo sapiens) + 1-acylglycerol-3-phosphate O-acyltransferase ABHD5 (Homo sapiens) (UniProt Q00G26+Q8WTS1). As to the kind of experiment: ABHD5-PLIN5 interaction inhibitors, primary screen, cell lysate, split luciferase complementation, luminescence (AID 602281).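 Also: 0% = DMSO only wells and the 100% control is not disclosed.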 Particulars: Split G. princeps luciferase complementation, 4 h, at 4 µM, stronger effect = higher value.
Perilipin-5 (Homo sapiens) + 1-acylglycerol-3-phosphate O-acyltransferase ABHD5 (Homo sapiens), sequence (Q00G26 whole entry, looked up): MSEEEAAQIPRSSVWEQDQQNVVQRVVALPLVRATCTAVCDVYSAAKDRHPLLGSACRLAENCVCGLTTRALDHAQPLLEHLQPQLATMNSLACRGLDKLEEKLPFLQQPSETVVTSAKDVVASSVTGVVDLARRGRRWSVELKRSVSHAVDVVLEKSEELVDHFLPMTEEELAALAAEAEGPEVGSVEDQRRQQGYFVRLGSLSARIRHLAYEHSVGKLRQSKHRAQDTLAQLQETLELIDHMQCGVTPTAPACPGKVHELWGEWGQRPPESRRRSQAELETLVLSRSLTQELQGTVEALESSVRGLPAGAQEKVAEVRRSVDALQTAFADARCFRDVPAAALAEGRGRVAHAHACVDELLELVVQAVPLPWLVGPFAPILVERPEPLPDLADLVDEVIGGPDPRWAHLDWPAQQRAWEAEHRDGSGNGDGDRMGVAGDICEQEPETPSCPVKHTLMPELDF
Perilipin-5 (Homo sapiens) + 1-acylglycerol-3-phosphate O-acyltransferase ABHD5 (Homo sapiens), sequence (Q8WTS1 whole entry, looked up): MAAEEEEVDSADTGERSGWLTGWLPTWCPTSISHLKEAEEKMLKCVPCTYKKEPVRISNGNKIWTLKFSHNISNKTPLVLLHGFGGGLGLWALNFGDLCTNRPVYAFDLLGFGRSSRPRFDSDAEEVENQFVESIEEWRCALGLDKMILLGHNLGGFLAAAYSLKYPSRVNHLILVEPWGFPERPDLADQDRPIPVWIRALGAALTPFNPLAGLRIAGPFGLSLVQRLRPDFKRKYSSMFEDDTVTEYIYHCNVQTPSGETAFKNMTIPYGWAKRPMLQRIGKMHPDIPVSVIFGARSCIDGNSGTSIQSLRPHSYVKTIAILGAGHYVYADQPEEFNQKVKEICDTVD
In the case of `CCN(C(=O)CSc1nc(N)cc(=O)[nH]1)C1CCS(=O)(=O)C1` (stereo not drawn), the inhibition (as a rule, the drop in the measured response relative to a control, in per cent) is -2.61% (inactive). Under `COc1ccc(C(C[N+](=O)[O-])n2nc(C)cc2C)cc1` (stereo not drawn) stands 54.3% (active). For the compound `COc1ccc(/C(O)=C2/C(=O)C(=O)N(CCCN(C)C)C2c2ccccc2)cc1OC` (stereo not drawn), the inhibition was -4.94% (inactive). Then `CN1CCC(=O)N([C@H](CO)Cc2ccccc2)CC1`, with -5.42% (inactive); and `COc1ccc(C(=O)C(OP(=O)(OC)OC)c2ccccc2OC)cc1` (stereo not drawn), with 0.08% (inactive). `COc1ccc(CN2C(=O)C(CC(=O)NCCN3CCOCC3)CC(C(=O)N(C(C)C)C(C)C)=C2C)cc1` (stereo not drawn): the inhibition was -11% (inactive).

`CCN1CCC(O)(/C=C/c2ccc(C)cc2)C(C(=O)/C=C/c2ccc(C)cc2)C1` (stereo not drawn): the inhibition is 75% (active). For `O=C(c1cc(C2CCCCN2S(=O)(=O)c2ccccc2)on1)N1CCOCC1` (stereo not drawn), the inhibition is 3.58% (inactive). Then `CC(C)CN1CCC1(C)C(=O)Nc1ccc(OC(F)F)cc1` (stereo not drawn), with -1.42% (inactive); and `O=C1Cc2cc(S(=O)(=O)Nc3cccc(F)c3)ccc2N1`, with -4.67% (inactive).

Turning to `CCOc1ccc(CCN2C(=O)C(=O)N([C@@H](Cc3ccc(O)cc3)CN3CCC[C@H]3CN3C(=O)C(=O)NC[C@@H]3CC(C)C)C[C@@H]2Cc2ccccc2)cc1`, the inhibition was 3.51% (inactive).

Take `O=C(Cc1ccccc1Cl)N1CCOCC1`: the inhibition is 1.3% (inactive). Then `COc1cc2c(C(=O)N(C)c3cc(Cl)ccc3OC)cn(C)c(=O)c2cc1OC`, with -8.81% (inactive). Under `CCc1nc(C)cn1S(=O)(=O)c1cc([N+](=O)[O-])ccc1Cl` stands 4.39% (inactive); under `CC1(C(=O)NCc2cccc3ccccc23)CCN1Cc1ccc(-c2ccccc2)o1` (stereo not drawn), 40.4% (active). Then `Cn1c(SCC(=O)NC2CCCCC2)nnc1-c1cc2ccccc2o1`, with -2.37% (inactive); and `CC1CCCCC1NC(=O)CSc1nnc(-c2ccncc2)n1CCCN(C)C` (stereo not drawn), with 3.79% (inactive); and `CC(Sc1nncs1)C(=O)NCc1ccc2c(c1)OCO2` (stereo not drawn), with -10.2% (inactive).

For the compound `Cc1cc(C)nc(NC(=O)/C=C/c2ccc(Cl)cc2)n1`, the inhibition was 0.69% (inactive). Take `Cc1nnnn1/C(=C\c1ccccc1)C(=O)OCC(=O)N1CC2(C)CC1CC(C)(C)C2` (stereo not drawn): the inhibition was 38.6% (active). Under `O=C(NC1CCCCC1)C(c1cc2ccccc2o1)n1c(=O)c(-c2ccco2)nc2ccccc21` (stereo not drawn) stands 78.2% (active); under `COc1ccc(C2=NO[C@@H]3C(=O)N(Cc4ccccc4)C(=O)[C@H]23)cc1OC`, 3.37% (inactive). Under `Cc1ccn2c(=O)nc(SCC(=O)NCc3ccc4c(c3)OCO4)nc2c1` stands -8.67% (inactive); under `O=C(Nc1n[nH]c(C(F)(F)F)n1)c1cccs1`, 3.2% (inactive); under `COc1ccccc1CNC(=O)Cn1cc2c(n1)CCCC2`, 8.04% (inactive). Under `CCN(C(=O)c1ccc(Br)cc1)c1ccccc1` stands 0.98% (inactive); under `c1ccc2c(c1)C(=NC1CCCCC1)NC2=NC1CCCCC1`, 10.2% (inactive).

In the case of `O=C(CNC(=O)C12CC3CC(CC(C3)C1)C2)OCC(=O)N1CCCCC1`, the inhibition was -6.36% (inactive).

With `NS(=O)(=O)c1ccc(CNC(=O)c2cc(S(=O)(=O)N3CCOCC3)ccc2N2CCCC2)cc1`, the inhibition was 4.8% (inactive). With `O=C(NNc1ccccn1)c1ccc(Cl)nc1`, the inhibition is 74% (active). Then `CN(CC(=O)NCCc1ccccc1)S(=O)(=O)c1cnc[nH]1`, with 1.21% (inactive). Then `COC(=O)C[C@H]1C[C@@H]2c3cc(N(C)C)ccc3O[C@@H]2[C@H](CO)O1`, with 0.67% (inactive); and `CC1(OC(=O)C2CCCC2)C(=O)C=C2C=C(c3ccc(C#N)cc3)OC=C2C1=O` (stereo not drawn), with 22.6% (active); and `COc1ccc(S(=O)(=O)Nc2ccc3oc(C)c(C(C)=O)c3c2)cc1`, with 4.01% (inactive). With `O=C(O)c1cc2ccccc2c(=O)s1`, the inhibition was 10.5% (inactive).

On to `C#CCOCCOCCOCCNc1nc(N2CCN(C(=O)CCCCCCCCCCNC(=O)Cn3cc(CCCCCN)nn3)CC2)nc(N2CCN(C(=O)CCCCCCCCCCNC(=O)[C@H](CO)n3cc(CCCSC)nn3)CC2)n1`, for which the inhibition was 44% (active). For `CC(C)c1nnc(NC(=O)C2CC(=O)N(CCc3ccc(F)cc3)C2)s1` (stereo not drawn), the inhibition is -0.4% (inactive).

As for `CCCN1CCn2c3c(c4cc(Br)ccc42)CCCC31` (stereo not drawn), the inhibition was -7.51% (inactive).

For the compound `Cc1ccc(S(=O)(=O)Cn2nnnc2CN2CCN(Cc3ccc4c(c3)OCO4)CC2)cc1`, the inhibition is -0.76% (inactive). Then `COc1ccc(CN2CCC(C)(Oc3cccc(F)c3)C2)c2ccccc12` (stereo not drawn), with 1.04% (inactive); and `O=C(Cn1nc(C(=O)O)c2ccccc2c1=O)Nc1ccc(F)cc1`, with 4.56% (inactive); and `Cc1nc2sc(C(c3ccco3)N3CCOCC3)c(O)n2n1` (stereo not drawn), with 26.3% (active). Under `COc1ccc(C(=O)CCC(=O)Nc2cccnc2)c(OC)c1` stands -5.28% (inactive); under `COC(=O)[C@@H]1CCCN1C(=O)c1cc(COc2cccc3cccnc23)on1`, -0.57% (inactive); under `Cc1ccc(CSCCNC(=O)CN(c2ccc(F)cc2)S(C)(=O)=O)cc1`, -1.09% (inactive).

For `C[C@@H](CN1CCC[C@H]1CN1C(N)=NC[C@@H]1Cc1ccccc1)N1C[C@@H](Cc2ccccc2)N(CCCC2CCCC2)C1=N`, the inhibition is 34.8% (active).

`CCN(CC(=O)Nc1c(F)cccc1F)C(=O)c1ccc(S(=O)(=O)N2CCCCC2)cc1`: the inhibition is 0.66% (inactive). Then `O=S(=O)(NCc1cccnc1)c1ccc(Cl)nc1`, with 5.93% (inactive); and `COc1cc(OC)cc(C(=O)NNC(=O)CNC(=O)c2ccc(Br)o2)c1`, with 1.69% (inactive). Then `Cc1cc2nc(-c3ccc(Cl)cc3)c(Cc3cccc(F)c3)n2c(C)c1Br`, with -5.68% (inactive). Under `CC1=CC(C)(C)Nc2ccc(OC(=O)C(Cc3ccccc3)N3C(=O)C4CCCCC4C3=O)cc21` (stereo not drawn) stands 47% (active); under `CC1CC(C)CN(S(=O)(=O)c2cccc3nonc23)C1` (stereo not drawn), -3.19% (inactive); under `CCCC/C=C/c1cccc2nncn12`, -0.29% (inactive). Turning to `CC[C@]12c3[nH]c4cc(CCC(=O)N(C)C)ccc4c3CCN1C(=O)[C@@H](CC(=O)NCCCN(C)C)C[C@@H]2C(=O)N1CCN(C(=O)c2ccco2)CC1`, the inhibition was -4.19% (inactive). Then `Cc1ccc(C(c2sc3nc(C)nn3c2O)N2CCN(c3ccc(F)cc3)CC2)cc1` (stereo not drawn), with -0.55% (inactive). For `Cc1c(CCOC(=O)CC23CC4CC(CC(C)(C4)C2)C3)sc[n+]1Cc1ccc([N+](=O)[O-])cc1`, the inhibition was 19% (inactive) and 24.3% (active). Turning to `CCCCN(C(C)=O)c1ccc2c(c1)C1CC2CCN1Cc1ccccc1` (stereo not drawn), the inhibition was -6.18% (inactive). Turning to `CC1=CC(C)(C)Nc2ccc(OC(=O)CN3C(=O)C4CCCCC4C3=O)cc21` (stereo not drawn), the inhibition was 75% (active). Then `CN(C)C(=O)c1ccc(NC(=O)c2ccccc2-c2ccccc2)cc1`, with 2.67% (inactive). Then `Cn1c(=O)[nH]c2c(c(C(=O)O)nn2C)c1=O`, with 18.8% (inactive). Then `Cc1cc(C)c(S(=O)(=O)N2CCOCC2)cc1C`, with 2.37% (inactive). On to `CCOc1ccc2nc(Cl)c(C3CC(c4ccccc4)=NN3C(=O)c3cccs3)cc2c1` (stereo not drawn), for which the inhibition is -5.74% (inactive). Then `O=C(Nc1nc(-c2ccco2)c(-c2ccco2)s1)c1ccco1`, with 25.3% (active); and `COC(=O)Cc1ccc(OC(=O)C2CCN(S(=O)(=O)c3ccc(OC)c(OC)c3)CC2)cc1`, with 4.12% (inactive). Under `CCCn1c(SCC(=O)Nc2c(C)cccc2C)nnc1C(C)C` stands 5.88% (inactive); under `CCOC(=O)c1sc(N)c(C#N)c1COC(=O)C1=COCCO1`, -2.21% (inactive). Then `NC(=S)Nc1c(Cl)cccc1Cl`, with -3.54% (inactive); and `C/C(=N/N1CCN(Cc2cccc3ccccc23)CC1)c1cccnc1`, with -14.4% (inactive); and `O=C(c1ccc(Cl)c(S(=O)(=O)N2CCCCCC2)c1)N1CCN(c2ccc(O)cc2)CC1`, with 1.37% (inactive). Turning to `COc1ccc(/C(C)=N/NC(=O)CCC(=O)Nc2ccc(Cl)cc2Cl)c(OC)c1`, the inhibition was -4.09% (inactive).

For the compound `Cc1ccc(S(=O)(=O)N(C)C)cc1NC(=O)c1n[nH]c(=O)c2ccccc12`, the inhibition was 5.24% (inactive).

As for `COCCN(Cc1ccccc1)C(=O)Cc1ccc(S(=O)(=O)N2CCOCC2)s1`, the inhibition was -7.33% (inactive). Then `Cc1nn(C)c(C)c1C(C)NC(=O)c1ccc(OC2CCN(Cc3ccccn3)CC2)cc1` (stereo not drawn), with 11.1% (inactive). For the compound `CCc1ccc(-c2cc(C(=O)NN3CCN(C)CC3)c3ccccc3n2)cc1`, the inhibition is 11.1% (inactive). With `CCn1c(SC)nc(O)c(C(c2ccc(OC)c(O)c2)c2c(O)nc(SC)n(CC)c2=O)c1=O`, the inhibition is 30.9% (active). Under `CC1CCN(C(=O)CCc2nnc3ccc(NCc4ccco4)nn23)CC1` stands 7.83% (inactive); under `COc1ccccc1C1/C(=C(/O)c2ccc(C)cc2)C(=O)C(=O)N1Cc1ccco1` (stereo not drawn), 28.4% (active).

For the compound `COc1cc(NC(=S)NCCSc2ccc(C)cc2)cc(OC)c1`, the inhibition is -1.88% (inactive). Under `CCn1cc(C(=O)N2CC(C)CC(C)C2)c(=O)c2cc(S(=O)(=O)N3CCCC3)ccc21` (stereo not drawn) stands -1.5% (inactive).

Regarding `CCOC(=O)Cc1csc(NC(=O)CSc2nnc(-c3cccnc3)n2Cc2ccco2)n1`, the inhibition was 5.88% (inactive). As to `CC1Cc2[nH][nH]c(=O)c2C(C2CCCC2)O1` (stereo not drawn), the inhibition is 8.22% (inactive).

`Cc1cc(C)n(CC(C)NCc2c(C(=O)N3CCOCC3)nc3c(C)cccn23)n1` (stereo not drawn): the inhibition was 1.11% (inactive). Then `COc1ccc(C2=NOC3(CC(=O)N(c4ccc(Cl)cc4)C3=O)C2)c(OC)c1` (stereo not drawn), with 0.13% (inactive); and `CN1c2ccc(C=O)c3c(C=O)ccc(c23)N(C)C1(C)C`, with 7.33% (inactive). Under `Cc1ccnc(NC(=O)c2ccc(Cl)c([N+](=O)[O-])c2)c1` stands 5.06% (inactive); under `CCC1(c2ccccc2)NC(=O)N(CC(=O)Nc2ccccc2C(=O)NC2CCCC2)C1=O` (stereo not drawn), -4.04% (inactive); under `Cc1cccc(NC(=O)c2cccc(C(=O)Nc3cccc(C)c3C)n2)c1C`, -2.21% (inactive). For `Cc1cc(SCC(=O)NCCN2C(=O)CSC2=O)nc2ccccc12`, the inhibition was 1.93% (inactive).
